In PubChem BioAssay (NCATS):
Records with an inconclusive call do not appear.

Assay: qHTS Assay for Lipid Storage Modulators (AID 1519)
Settings: Drosophila S3 cells, BODIPY lipid droplet/cell ratio, laser cytometry; measured here: cell count channel max response; cells loaded with oleic acid
Method in brief: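 Cells seeded at 5,000 per well were treated with compounds over a concentration series and loaded with oleic acid (400 uM, as added). Lipid droplet fluorescence (488 nm excitation, 500-530 nm channel) was read by laser-scanning cytometry and normalized to 20 uM Triacsin C.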
Work on `FC(F)(F)c1ccccc1-c1nccc(NCc2cccs2)n1` yielded a max response of 6.69%. With `CN1CCN(c2ncc3ncc(=O)n(C[C@H]4CCCO4)c3n2)CC1` the max response was 7.9%. `COCCn1c(=O)c(-c2cccc(C#N)c2)nc2cnc(Oc3ccccc3)nc21` gave a max response of -1.86%. `CS(=O)(=O)Nc1cccc(-c2ccc3ncnc(Nc4ccccc4)c3c2)c1` gave a max response of 6.09%. Compound `FC(F)(F)c1ccccc1-c1nc(NCc2cccs2)c2ccccc2n1` has a max response of 10.4%. Compound `c1ccc(CNc2ncnc3ccc(-c4cccnc4)cc23)cc1` has a max response of 14%. Compound `COc1ccc(-c2nc3cnc(N4CCN(C)CC4)nc3n(Cc3cccs3)c2=O)cc1` has a max response of 17.6%. `COCCn1c(=O)cnc2cnc(Nc3cccc(OC)c3)nc21` gave a max response of -13.4%. For `COCCn1c(=O)cnc2cnc(Nc3ccccc3)nc21`, the max response was -2.6%. For `CN1CCN(c2ncc3nc(-c4cc(F)cc(F)c4)c(=O)n(CCc4ccccc4)c3n2)CC1`, the max response was 10.6%. `O=c1c(-c2ccc(Cl)cc2)nc2cnc(N3CCNCC3)nc2n1Cc1cccs1` showed a max response of -11.5%. With `O=c1c(-c2ccc(F)cc2)nc2cnc(N3CCNCC3)nc2n1C1CC1` the max response was 26.5%. With `COc1ccc(-n2c(=O)c(-c3ccc(Cl)cc3)nc3cnc(N4CCNCC4)nc32)cc1` the max response was 9.83%. `COCCNc1ncnc2ccc(-c3cccc(OC)c3)cc12` gave a max response of -9.38%. In the case of `O=c1c(-c2ccc(Cl)cc2)nc2cnc(N3CCOCC3)nc2n1-c1ccccc1`, the max response is reported as 25.3%. `CN(C)c1ncc2nc(-c3ccc(F)cc3)c(=O)n(Cc3ccc(F)cc3)c2n1` gave a max response of 19.6%. `COc1ccc(-c2nc3cnc(Oc4ccccc4)nc3n(CCC#N)c2=O)cc1` showed a max response of -12.9%.
